Experimental data taken from paper PMC7826789 (International Journal of Molecular Sciences, 2021).

The molecules below were run on EGFR.

Row | SMILES | Kinases covered
1 | COc1cc2ncnc(Nc3ccc(F)c(Cl)c3)c2cc1O[C@H]1CC[C@H](N)CC1 [BIBW3133BS] | EGFR
2 | Cl.O=C(O[C@H]1CN[C@H](C#Cc2cc3ncnc(Nc4ccc5c(cnn5Cc5ccccc5)c4)c3s2)C1)N1CCOCC1 [GSK200398A] | EGFR
3 | COc1cc2ncnc(Nc3cccc(Cl)c3F)c2cc1O[C@H]1CC[C@H]([C@@H]2NCCNC2=O)CC1 [BI00133844] | EGFR
4 | COc1cc2ncnc(Nc3cccc(Cl)c3F)c2cc1O[C@H]1CC[C@@]2(CC1)NCCNC2=O [BI00113608] | EGFR
5 | Fc1cccc(COc2ccc(Nc3ncncc3C#Cc3ccccc3)cc2Cl)c1 [GW651576X] | EGFR
6 | Cl.O=S1CCN(Cc2ccc(-c3ccc4ncnc(Nc5ccc(OCc6ccccc6)c(F)c5)c4c3)o2)CC1 [GW576924A] | EGFR
7 | C#Cc1cccc(Nc2ncnc3cc(OC)c(OC4CCN(C)CC4)cc23)c1 [BI00007366] | EGFR
8 | O=C(Nc1cccc(-c2nn3ncccc3c2-c2ccnc(Nc3cccnc3)n2)c1)c1c(F)cccc1F [GSK312879] | EGFR

The molecules below were run on ERBB2.

Row | SMILES | Kinases covered
9 | COc1cc2ncnc(Nc3ccc(F)c(Cl)c3)c2cc1O[C@H]1CC[C@H](N)CC1 [BIBW3133BS] | ERBB2
10 | Cl.O=C(O[C@H]1CN[C@H](C#Cc2cc3ncnc(Nc4ccc5c(cnn5Cc5ccccc5)c4)c3s2)C1)N1CCOCC1 [GSK200398A] | ERBB2
11 | COc1cc2ncnc(Nc3cccc(Cl)c3F)c2cc1O[C@H]1CC[C@H]([C@@H]2NCCNC2=O)CC1 [BI00133844] | ERBB2
12 | COc1cc2ncnc(Nc3cccc(Cl)c3F)c2cc1O[C@H]1CC[C@@]2(CC1)NCCNC2=O [BI00113608] | ERBB2
13 | Cl.O=S1CCN(Cc2ccc(-c3ccc4ncnc(Nc5ccc(OCc6ccccc6)c(F)c5)c4c3)o2)CC1 [GW576924A] | ERBB2
14 | C#Cc1cccc(Nc2ncnc3cc(OC)c(OC4CCN(C)CC4)cc23)c1 [BI00007366] | ERBB2
15 | CN(C)c1cc2c(Nc3ccc4c(cnn4Cc4ccccc4)c3)ncnc2cn1 [GW282974X] | ERBB2
16 | O=C(Nc1cccc(-c2nn3ncccc3c2-c2ccnc(Nc3cccnc3)n2)c1)c1c(F)cccc1F [GSK312879] | ERBB2
